# Data: paper PMC11062922 (Nature Chemical Biology, 2023)
# Tested on: PKN3;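 note: NanoBRET target engagement in HEK293T cells transiently expressing full-length PKN3 with C-terminal NanoLuc, displacement of fluorescent tracer K5 (500 nM), BRET read after 2 h equilibration at 37 °C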
# Details: read-out: Rep 4; hek293t cells
row,Compound,IC50
1,Cl.NCc1ccc(-c2nc(-c3ccc(Cl)c(O)c3)c(-c3ccncc3)[nH]2)cc1 [SB-476429-A],85.4 nM
2,Fc1ccc(-c2c(-c3ccncc3)[nH]c3cccnc23)cc1 [RO1153853-000],295 nM
3,Cc1cccc(-c2nc(Nc3ccncc3)c3sccc3n2)n1 [GW869641X],87.1 nM
4,Cc1cccc2c(-c3ccncn3)c(-c3ccc(F)cc3)nn12 [GW515532X],257 nM
5,CCn1c(-c2nonc2N)nc2c(C#CC(C)(C)O)nc(OCCNC)cc21.Cl [GSK949675A],136 nM
6,Cl.ON=C1CCc2cc(-c3nc(C4CCNCC4)[nH]c3-c3ccncc3)ccc21 [SB-614067-R],1840 nM
7,CCn1c(-c2nonc2N)nc2c(C#CC(C)(C)O)nc(CN3CCCC3)cc21 [GSK1000163A],1430 nM
8,CCn1c(-c2nonc2N)nc2c(C#CC(C)(C)O)nc(OCCN)cc21.CCn1c(-c2nonc2N)nc2c(C#CC(C)(C)O)nc(OCCN)cc21.Cl.Cl [GSK902056A],79.2 nM
9,CCOc1nccc2c1nc(-c1nonc1N)n2CC [SB-737198],> 50000 nM
10,CCn1c(-c2nonc2N)nc2c(-c3ccccc3)ncc(OCCCN)c21.CCn1c(-c2nonc2N)nc2c(-c3ccccc3)ncc(OCCCN)c21.O=C(O)C(F)(F)F.O=C(O)C(F)(F)F [GSK260205A],3.37 nM
11,LY3009120,173 nM
12,CCn1c(-c2nonc2N)nc2c(C#CC(C)(C)O)nc(OC[C@@H](N)c3ccccc3)cc21 [GSK938890A],22.3 nM
13,CCn1c(-c2nonc2N)nc2c(C#CCN)ncc(OCCCN)c21.O=C(O)C(F)(F)F [GSK561866B],2820 nM
14,COc1cccc2c(-c3ccncc3)c(-c3ccc(F)cc3)nn12 [GW468513X],73.9 nM

# Tested on: CDK1_CycB1
# Details: Highest Assay Concentration (M): 9.9999999999999995E-7
row,Compound,IC50
1,O=C1NC(=O)/C(=C/c2ccc3ncccc3c2)S1 [RO4603632-000],8.37e-06 M
2,O=C1N=C(Nc2ccccc2)S/C1=C\c1ccc2ncccc2c1 [RO4493940-000],2.88e-06 M
3,CONC1=NC(=O)/C(=C/c2ccc3ncccc3c2)S1 [RO4613269-000],2.74e-06 M
4,COc1cc(Nc2ncc3c(C)nc(-c4cc5ccccc5[nH]4)n3n2)cc(OC)c1OC [GW869516X],1.97e-06 M
